Assay results taken from PubChem BioAssay.
Active and inactive are the calls of the source.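 Rule for the calls, unless noted: active = compounds lowering colon cancer cell viability after pretreatment blocking the GSK3B kinase; inactive = the rest.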

Columns and labels:
[1] = Wnt pathway potentiators raising nuclear beta-catenin – imaging, WNT3A-conditioned medium, mouse C2C12, NPC library, primary screen (AID 1117326; in the data active = nuclear beta-catenin stimulation mostly above about 4.2%, no sharp cut-off; inactive = mostly below about 10%; note: reference of the scale not given here); details: stronger effect = higher value
[2] = stimulators of insulin release from INS-1E, primary screen, cell-based, 5 mM glucose, NPC library (AID 1117329;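 active = compound raises insulin release from rat beta cells at 5 mM glucose, no numeric limit stated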; note: reference of the scale not given here); details: rat INS-1E insulin secretion, at 10 µM, stronger effect = higher value
[3] = growth inhibition of GSK3B-pretreated HCT116 cells – cell-based, CellTiter-Glo, 0.2 to 20 µM (AID 1117336); details: HCT116 viability after GSK3B inhibitor, at 20 µM, stronger effect = higher value
[4] = inhibition of endothelial tube formation, primary screen, imaging, VEGF stimulated, CD31 staining, tube area, NPC library (AID 1117340;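 active = compound that reduces growth-factor-driven endothelial tube area in a mixed cell culture, no cutoff stated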); details: VEGF-stimulated ADSC/ECFC co-culture, at 10 µM, stronger effect = higher value
[5] = GLP1 release stimulators, primary, NCI-H716, NPC library (AID 1117341;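 active = compound raises GLP1 secretion from the human gut endocrine cells, with no numeric limit stated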; note: reference of the scale not given here); details: NCI-H716 cells, at 10 µM, stronger effect = higher value
[6] = HCT116 colon cancer cell growth inhibition, primary screen, CellTiter-Glo luminescence, NPC library (AID 1117342;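 active = compounds that lower survival of HCT116 colon cancer cells in the luminescence readout, no numeric limit stated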); details: at 20 µM (top of the series)
[7] = reduced SW480 viability measured with CellTiter-Glo, NPC library, primary (AID 1117343;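 active = compounds that lower viability of the colon cancer cells in the luminescence readout, with no numeric limit stated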); details: CellTiter-Glo luminescence; at 20 µM (top of the series)
[8] = NPC library primary testing for decreased DLD-1 cell viability via CellTiter-Glo (AID 1117346;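 active = compounds that lower survival of DLD-1 colon cancer cells in the luminescence readout, no cutoff given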); details: DLD-1 viability, CellTiter-Glo luminescence; at 20 µM (top of the series)

| Structure (SMILES) | nuclear beta-catenin stimulation ([1]; at 10 µM) | nuclear beta-catenin stimulation ([1]; stimulation, at 2 µM) [%] | insulin secretion stimulation [2] | viability decrease [3] | tube area decrease [4] | GLP1 secretion stimulation [5] | inhibition of viability [6] | viability decrease (inhibition) [7] | viability decrease (inhibition) [8] |
| --- | --- | --- | --- | --- | --- | --- | --- | --- | --- |
| C=CCOC(Cn1ccnc1)c1ccc(Cl)cc1Cl (stereo unspecified) | 4.9% (inactive) | 2.5 | 6.1% (inactive) | -54.8% (inactive) | 6.3% (inactive) | 0.8% (inactive) | 58.1% (active) | 96.7% (active) | 30.1% (inactive) |
| C[C@]12CC[C@H]3[C@@H](CC[C@@]45O[C@H]4C(O)=C(C#N)C[C@]35C)[C@H]1CC[C@H]2O | 1.5% (inactive) | 1.1 | -0.7% (inactive) | -177% (inactive) | 28.3% (inactive) | -1.5% (inactive) | 11.5% (inactive) | 5.1% (inactive) | -16.6% (inactive) |
| CCOP(=S)(OCC)O/N=C(\C#N)c1ccccc1 | -0.3% (inactive) | 0.3 | -1.4% (inactive) | -25.2% (inactive) | -2.3% (inactive) | -1.1% (inactive) | 0.2% (inactive) | 36.2% (inactive) | -6.4% (inactive) |
| Nc1ccccc1C(=O)OCC(O)CO (stereo unspecified) | 3.1% (inactive) | 3.4 | -1.4% (inactive) | -40% (inactive) | 21.1% (inactive) | -1.2% (inactive) | -0.1% (inactive) | -4.5% (inactive) | -4.9% (inactive) |
| CCN(CC)Cc1nccn1-c1ccc([N+](=O)[O-])cc1C(=O)c1ccccc1Cl | -1.2% (inactive) | -0.2 | 7.4% (inactive) | -3% (inactive) | 2.7% (inactive) | -0.3% (inactive) | 28.5% (inactive) | 39.7% (inactive) | 0% (inactive) |
| CN1C(=O)NC(=O)C(C)(C2=CCCCC2)C1=O (stereo unspecified) | 1.5% (inactive) | 0.7 | -0.5% (inactive) | -11.4% (inactive) | 0.1% (inactive) | 0.1% (inactive) | -2.4% (inactive) | 18.4% (inactive) | -1.75% (inactive) |
| CCS(=O)(=O)C(C)(C)S(=O)(=O)CC | -0.7% (inactive) | 1.4 | -0.1% (inactive) | 2.1% (inactive) | -6.6% (inactive) | -1.4% (inactive) | -17.9% (inactive) | -3.1% (inactive) | -0.85% (inactive) |
| Nc1ccc(N)cc1 | -0.1% (inactive) | 0.8 | -3.1% (inactive) | -2.35% (inactive) | -29.4% (inactive) | 4.2% (inactive) | 51% (active) | 84.1% (active) | -15.2% (inactive) |
| ClCCCN1CCN(c2cccc(Cl)c2)CC1 | -0.9% (inactive) | -2.6 | 1.1% (inactive) | 15% (inactive) | -11.1% (inactive) | 1.5% (inactive) | 42.8% (inactive) | 26.2% (inactive) | 50.1% (active) |
| CC1=C(C(=O)O)N2C(=O)[C@@H](N)[C@H]2SC1 | -0.8% (inactive) | 0.3 | 0.4% (inactive) | 9.7% (inactive) | -6.3% (inactive) | 4.2% (inactive) | 13.3% (inactive) | 33.8% (inactive) | 21.2% (inactive) |
| CNC(C)[C@@H](O)c1ccc(O)cc1 (stereo partly specified) | 0.7% (inactive) | 1.3 | 4.8% (inactive) | -4.1% (inactive) | -8.3% (inactive) | -5% (inactive) | 3.4% (inactive) | 27.7% (inactive) | 6% (inactive) |
| C[C@]12Cc3nonc3C[C@@H]1CC[C@@H]1[C@@H]2CC[C@@]2(C)[C@H]1CC[C@]2(C)O | 2.5% (inactive) | 0.4 | -2.4% (inactive) | 38.9% (inactive) | 1.9% (inactive) | 3.3% (inactive) | 1.5% (inactive) | 118% (active) | 61% (active) |
| CC(C)=C[C@@H]1[C@@H](C(=O)OCc2coc(Cc3ccccc3)c2)C1(C)C | 0.3% (inactive) | 0.4 | -3.4% (inactive) | 14.7% (inactive) | 12.6% (inactive) | -0.4% (inactive) | 12.9% (inactive) | 87.8% (active) | 23.4% (inactive) |
| COC1CC(=C(c2cccs2)c2cccs2)C[N+](C)(C)C1 (stereo unspecified) | -1.6% (inactive) | 1.1 | 0.1% (inactive) | -13.9% (inactive) | 10.1% (inactive) | -0.6% (inactive) | 8.3% (inactive) | -2.9% (inactive) | -0.4% (inactive) |
